Our source for the growth values is PubChem BioAssay (NCI).

The panel holds about 83,000 compounds, 20% with a hit somewhere; the sample as a whole holds those more often.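 For each line, cells grew in 96-well plates with the test compound present at a single concentration for 48 hours.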 A number with no mark means an inactive call. Calls of active or inactive are those of the source. The calls were made as follows: active = growth percent below 10; inactive = the rest.

Holding throughout (assay): NCI-60 one-dose screen, 48 h (100 = growth as untreated, 0 = no growth, -100 = all killed)
Conditions in all cases: 10 µM unless noted

The subject of assay [1] is SR leukemia.
Assay [2] deals with RPMI-8226 leukemia.
The subject of assay [3] is OVCAR-8 ovarian.
The subject of assay [4] is OVCAR-5 ovarian.
Assay [5] concerns SK-OV-3 ovarian.
For assay [6], the system named is IGROV1 ovarian.
Assay [7] relates to OVCAR-3 ovarian.
Assay [8] concerns HS 578T breast.
For assay [9], the system named is NCI/ADR-RES ovarian.
Assay [10] concerns OVCAR-4 ovarian.

Regarding `Cc1ccc(C)c(NC2=C(Cl)C(=O)c3nc(C)ccc3C2=O)c1`, the growth in assay [1] is 1.99% (active); in assay [2], -41.9% (active); in [3], 9.92% (active); in [4], -71.8% (active); in assay [5], 93%; in [6], -66.8% (active). Further, the growth was -97.4% (active) in assay [7], -24.8% (active) in [8] and -6.86% (active) in assay [9].
With `CN(C)c1ccc(-c2cc(-c3c[nH]c4ccccc34)nc(N)c2C#N)cc1`, the growth was 9.16% (active) in [1]; 4.44% (active) in assay [2]; 25.6% in assay [3]; 48.8% in [4]; 30.9% in assay [5]; 42.2% in [6]. For the same compound, the growth in assay [8] is 35.6%; in [9], 14.9%.
Take `COc1ccc(OC)c(CCn2cncc2-c2c[nH]c3ccc(Cl)cc23)c1`: the growth in [1] is 16.3%; in assay [2], 33.9%; in assay [3], 40.5%; in [4] it was 83.9%; in assay [5] it was 43.1%; in assay [6], 58.8%. Further, the growth in assay [7] is 40%; in [8] it was 57.1%; in assay [9] it was 29.8%.
In the case of `CCNC(=O)Oc1ccc(/C(=C(/C)c2ccc(Cl)cc2)c2ccc(OCCN3CCCCCC3)cc2)cc1`, the growth in assay [1] is -5.81% (active); in [2], -14.9% (active); in [3], 51.5%; in [4], 53.5%; in assay [10], 43.4%; in [5], 63.2%. Further, in assay [9], the growth was 38.1%.
On to `CCOC(=O)c1c(NCC(=O)Nc2cccc([N+](=O)[O-])c2)sc(C(C)=O)c1C`, for which the growth in assay [1] was 0.317% (active); in assay [2] it was -14.1% (active); in assay [3] it was -8.65% (active); in assay [4] it was 1.07% (active); in assay [5] it was -13.4% (active); in [6] it was 22%. Moreover, the growth was -37.2% (active) in assay [7], -23.9% (active) in assay [8] and -28.3% (active) in assay [9].
For `Cn1cc(-c2nn3cc(-c4ccncc4)nc3s2)c2cc(F)ccc21`, the growth in assay [1] is 1.87% (active); in [2] it was 55.3%; in assay [3], 58.6%; in [4], 100%; in assay [10] it was 72.8%; in assay [5] it was 92.7%. The growth in assay [9] was 78.7%.
For `COc1ccc(-c2cnc(NC(=O)CCCCCCNC(=O)C(O)(O)C(F)(F)F)s2)cc1`, the growth is 13.2% in [1]; 14% in assay [2]; -3.57% (active) in [3]; 4.6% (active) in assay [4]; -19.3% (active) in assay [5]; -18.7% (active) in assay [6]. Further, the results for the growth in [7], in [8] and in assay [9] were -50.6% (active), 9.86% (active) and -2.38% (active), respectively.
In the case of `Brc1cc(-c2cc(-c3ccc4c(c3)OC=CO4)[nH]n2)cs1`, the growth in assay [1] is 60.9%; in assay [2] it was 81%; in assay [3] it was 99.4%; in [4] it was 115%; in assay [5], 86%; in assay [6], 66.1%. The growth in assay [8] is 90%; in assay [9], 65.4%.
As for `CC(C)(C)OC(=O)Nc1ccc(-c2cccc(Oc3ccc4nnc(Cl)n4n3)c2)cc1`, the growth in assay [1] was 36%; in [2] it was 43.2%; in assay [3] it was 71.3%; in assay [4], 100%; in [5], 95.5%; in [6] it was 98.8%. The growth in assay [8] was 94.5%.
As for `C#CCn1cc(/C=N/Nc2nc(-c3ccc(Br)cc3)cs2)c2ccccc21`, the growth is 119% in assay [1]; 110% in assay [2]; 101% in assay [3]; 97.4% in [4]; 91.1% in [5]; 74.9% in assay [6]. For the same compound, the growth in assay [7] is 108%; in [8], 101%; in [9], 101%.
As to `CN1CCN(Cc2ccc(/C=N/Nc3ccnc4cc(Cl)ccc34)cc2)CC1`, the growth in [1] is 2.66% (active); in assay [2], 46.7%; in [3], 80.1%; in assay [4], 102%; in assay [5], 107%; in assay [6] it was 69.2%. Besides, the growth in assay [9] was 87%.
On to `CC(=O)c1cc(C(=O)N2c3ccccc3Sc3ccccc32)n2c1ccc1ccccc12`, for which the growth in assay [1] is 11%; in assay [2], 48.3%; in assay [3], 71.5%; in assay [4], 86.6%; in [5], 59.8%; in assay [6] it was 52.7%. Besides, the growth is 55.1% in assay [8] and 35.9% in [9].
With `O=C1/C(=C/C=C/c2ccco2)SC(=S)N1Cc1ccccc1`, the growth in assay [1] was 46.3%; in assay [2] it was 93.6%; in [3], 100%; in [4], 105%; in assay [5], 103%; in [8], 104%. Further, the growth in [9] is 99.8%.
`O=c1oc2ccc(-c3ccc(F)cc3F)cc2c(=O)n1-c1ccc(Br)cc1F`: the growth is 85.1% in assay [1]; 31.6% in assay [2]; 69.5% in assay [3]; 108% in assay [4]; 63.9% in assay [5]; 47.2% in assay [8]. Further, the growth in assay [9] is 75.3%.
For the compound `CNC(=O)c1cc(-c2ccc(NC(=S)Nc3cccc(C(F)(F)F)c3)cc2)nc2cccnc12`, the growth in assay [1] is 80.8%; in assay [2] it was 95.2%; in assay [3] it was 93.9%; in [4], 102%; in assay [5] it was 105%; in [6] it was 103%. The values for the growth in [7], in assay [8] and in assay [9] were 109%, 105% and 95.3%, respectively.
Regarding `CC1=C(C)C(=O)C(Nc2ccc3c(c2)OCO3)=C(Br)C1=O`, the growth in assay [1] was 56.9%; in assay [2], 71%; in assay [3], 98.3%; in [4], 116%; in [5], 87.6%; in assay [6], 90.9%. The values for the growth in assay [7], in assay [8] and in assay [9] were 104%, 99.7% and 97.4%, respectively.
For `C/C(=N/N)c1nnn(-c2ccc(Br)cc2)c1C`, the growth in assay [1] is 96%; in [2], 105%; in assay [3] it was 102%; in assay [4] it was 93.2%; in [5] it was 109%; in assay [6], 95.1%. In [8], the growth is 102%.
For `O=C(/C=C/c1ccc(Cl)c(Cl)c1)Nc1ncc(Cc2ccc(Cl)c(Cl)c2)s1`, the growth in assay [1] is 38%; in assay [2], 81.2%; in [3], 44%; in [4] it was 59.6%; in [10] it was 34%; in assay [5] it was 77.1%. Moreover, the growth in [9] was 52.8%.
`O=C1[C@@H]2Cc3c([nH]c4ccccc34)[C@@H](c3ccc(Cl)cc3)N2C(=O)CN1C1CCN(Cc2ccccc2)CC1`: the growth in assay [1] was -25.3% (active); in assay [2], 18.9%; in assay [3] it was 43.9%; in [4], 90.1%; in [5], 80.5%; in assay [6], 29%. Further, in assay [9], the growth was 51.2%.
